The list is not random: actives were taken first. Their share in the collection is about 1%.
RGS4 inh – inhibitors of human regulator of G protein signaling 4; P49798; Transcreener GDP fluorescence polarization, RGS4-accelerated GTP hydrolysis; Potency, µM (doses to about 114 µM), usual class: inhibitors; hit rate 0.039% among 390,000; note: nearly all actives have a fitted effect of over 75% in size
Target sequence (P49798 whole entry, looked up): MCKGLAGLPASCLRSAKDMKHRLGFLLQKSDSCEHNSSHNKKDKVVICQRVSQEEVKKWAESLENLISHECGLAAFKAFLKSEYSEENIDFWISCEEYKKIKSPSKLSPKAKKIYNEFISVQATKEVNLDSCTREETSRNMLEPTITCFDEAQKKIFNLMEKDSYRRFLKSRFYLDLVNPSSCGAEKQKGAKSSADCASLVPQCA
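MLSMR compounds (23 nl, pin-transferred) preincubated 10 min at room temperature with a 500nM (2x) first reagent, then RGS4 at 900nM (2x) plus Transcreener GDP mix added; fluorescence polarization (620/688 nm) read before and after 90 min at 30 °C.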
Eya2 phos inh – Eya2 (human) phosphatase inhibition. Potency, µM (doses to about 76.9 µM), most hits filed as inhibitors. O00167. AID 488837. hit rate 0.006% among 330,000. recombinant Eya2, OMFP fluorescence dephosphorylation (OMFP is methylfluorescein phosphate)
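Eya2 protein (added as 0.2 uM solution) was preincubated with compound for 10 min at ambient temperature in 50 mM HEPES pH 7.5, 50 mM NaCl, 5 uM MgCl2, 0.05% BSA, 1 mM DTT. OMFP (added at 50 uM) then reacted 10 min; fluorescence read at 485/525 nm.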
TrxR1 inh – inhibitors of rat thioredoxin reductase 1; O89049; recombinant rTrxR1, NADPH fluorescence consumption, selenite substrate; Potency, µM (doses to about 114 µM), most hits filed as inhibitors; hit rate 1% among 390,000; AID 588453; note: nearly all actives have a fitted effect of over 65% in size
Target sequence (O89049 whole entry, looked up): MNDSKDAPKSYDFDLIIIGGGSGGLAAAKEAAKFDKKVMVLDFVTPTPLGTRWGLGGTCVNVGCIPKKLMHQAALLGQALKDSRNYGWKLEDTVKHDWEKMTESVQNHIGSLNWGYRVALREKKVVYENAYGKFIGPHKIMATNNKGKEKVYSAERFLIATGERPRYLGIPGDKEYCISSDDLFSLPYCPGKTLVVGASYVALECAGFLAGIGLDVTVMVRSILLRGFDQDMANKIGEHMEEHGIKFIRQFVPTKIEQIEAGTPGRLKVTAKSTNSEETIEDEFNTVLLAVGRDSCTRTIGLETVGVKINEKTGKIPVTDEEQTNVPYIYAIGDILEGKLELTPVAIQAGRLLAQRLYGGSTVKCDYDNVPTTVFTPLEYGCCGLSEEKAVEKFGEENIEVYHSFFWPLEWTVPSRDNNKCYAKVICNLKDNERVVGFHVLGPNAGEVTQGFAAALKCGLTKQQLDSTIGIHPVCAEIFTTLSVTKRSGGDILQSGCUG
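Rat TrxR1 (90 nM in the dispensed reagent) was pre-reduced with 400 uM NADPH for 5 min at room temperature, then incubated with compound for 15 min. After 400 uM selenite was added, NADPH fluorescence (Ex 340/Em 450 nm) was followed for 8 min.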
USP2a block – blocks human ubiquitin-specific protease USP2a; O75604; USP2 core, Ub-CHOP2 coupled fluorogenic reporter, 485/531; Potency, µM (series often up to 38.3 µM), most hits filed as inhibitors; hit rate 0.01% among 330,000
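Cell-free coupled assay: 10nM USP2 core preincubated 30min RT with compound in Tris-HCl pH 8.0/CaCl2/CHAPS buffer, then 25nM Ub-CHOP2 and 25nM reporter substrate; fluorescence (Ex 485/Em 531) read after 60min RT, normalized to NEM inhibition, concentration-response curves fitted.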
TrxR1 substrate – rat thioredoxin reductase 1 substrate activity; purified TrxR1 substrate turnover, NADPH consumption readout; Potency, µM (series often up to 114 µM); hit rate 0.01% among 390,000; AID 588456; note: nearly all actives have a fitted effect of over 50% in size
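Rat TrxR1, dispensed at 90 nM, was prereduced with 400 uM NADPH (final) for 5 min at ~22 deg C, then incubated with compound 15 min before 400 uM selenite. A first-read NADPH fluorescence drop versus no-compound background flagged substrates.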
GALK inh – galactokinase (human) inhibition. P51570. Purified GALK, Kinase-Glo residual ATP luminescence. Potency, µM (top dose mostly 57.5 µM), actives largely listed as inhibitors. hit rate 0.007% among 270,000
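ATP-depletion format; final 35 uM ATP, 100 uM D-galactose, 5 nM enzyme; pH 8.0 HEPES/Mg2+ buffer; 60 min RT; luminescence read 10 min after detection reagent.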
Numbers stand for hits; – = inactive; ? = inconclusive; · = no result shown; [ ] = remark or other dose. Calls come from the whole dose curve; as a rule, active = well fitted curve in the direction sought with a large enough effect; inconclusive = small, poorly fitted or top-dose-only effect, or another doubt; inactive = no such curve, though single readings can be large; an effect the other way counts as inactive or inconclusive.

SMILES | RGS4 inh | Eya2 phos inh | TrxR1 inh | USP2a block | TrxR1 substrate | GALK inh
C#CCOCCOCCOCCNc1nc(N2CCN(C(=O)[C@H](CCCCN)n3cc([C@@H](N)CO)nn3)CC2)nc(N2CCN(C(=O)[C@H](Cc3cc4ccccc4[nH]3)n3cc([C@@H](N)Cc4ccc(O)cc4)nn3)CC2)n1 | · | – | · | – | · | –
COc1ccc(S(=O)(=O)N/N=C\c2ccc([N+](=O)[O-])o2)c(OC)c1 | – | – | 35µM | – | – | –
O=C1CN(CCN2CC(=O)NC(=O)C2)CC(=O)N1 | · | · | – | · | – | ·
CCCN1CNc2c(c(=O)[nH]c(=S)n2CCC(C)(C)C)C1 | – | · | – | · | – | ·
O=C(NCCc1ccccc1)[C@@H]1CC=C[C@@H]2CCN(C3CC3)C(=O)[C@@H]21 | · | · | – | · | – | ·
CC(=O)NC(=S)Nc1ccc(NC(=S)NC(=O)c2cccs2)cc1 | – | – | – | – | – | –
Fc1ccccc1CN1CCN(c2ncccn2)CC1 | – | – | – | – | – | –
CCc1nnc(NC(=O)c2ccc(-c3ccc(C(C)=O)cc3)o2)s1 | – | – | 14µM | – | – | ·
Cc1cc(Cl)ccc1NC(=S)Nc1cccnc1 | – | – | 28µM | – | – | –
CC1(C)Cc2c(c(-c3ccco3)nc3sc4c(NCCN5CCOCC5)ncnc4c23)CO1 | – | – | – | – | – | –
O=C1CSC(=S)N1/N=C/c1ccc2c(c1)OCCO2 | ? | – | 79.4µM | – | – | –
CCN(CC)c1c2c(c(C#N)c3nc4ccccc4n13)CCC2 | – | – | ? | – | – | –
CCN1C(=O)/C(=C/c2cccs2)N(C)C1=S | – | – | – | – | – | –
CCNc1ccc(Br)cc(C(=O)/C=C/c2c(Cl)cccc2Cl)c1=O | ? | – | ? | – | – | –
COc1ccc(C2=CC3=C(Br)C(=O)C(C)(OC(=O)C4CCCC4)C(=O)C3=CO2)cc1 (stereo not drawn) | ? | – | ? | – | – | –
CCN(CCN(C)Cl)/[N+]([O-])=N/Oc1ccc([N+](=O)[O-])cc1[N+](=O)[O-] | · | · | 10µM | · | – | ·
O=Cc1sc(=O)n(Cc2cccc(C(=O)O)c2)c1Cl | ? | – | 3.2µM | – | – | –
O=C(Sc1ccc(Cl)cc1)c1ccccn1 | – | · | 1.12µM | · | – | ·
CCOC(=O)N1CCN(Cc2nc3cc(NC(=O)c4ccccc4Cl)ccc3n2C(C)C)CC1 | – | · | – | · | – | ·
O=C(OCc1ccccc1)N1CCN(/[N+]([O-])=N/Oc2ccc([N+](=O)[O-])cc2[N+](=O)[O-])CC1 | · | · | ? | · | –[0.457 µM] | ·
COc1ccc(CN(Cc2ccccc2)C(=O)c2ccco2)cc1COc1ccc(NC(C)=O)cc1 | – | · | ? | · | – | ·
COc1cc2c(cc1OC)C(c1ccccc1)N(C(=O)CCl)CC2 (stereo not drawn) | – | – | 4.47µM | – | – | –
COc1cc2c(cc1OC)C(C(=O)NC1CC1)C1c3ccccc3CCN1C2=O (stereo not drawn) | – | · | – | · | – | ·
CN1N/C(=C\c2ccccc2)N=C2C(=O)N(C)C(=O)N=C21 | – | · | 14µM | · | 10µM | ·
COc1ccccc1N(CC(=O)NCc1ccco1)S(=O)(=O)c1ccc(C)cc1 | – | – | 32µM | – | –[0.0914 µM] | –
SMILES | RGS4 inh | Eya2 phos inh | TrxR1 inh | USP2a block | TrxR1 substrate | GALK inh
CCN(C(=O)c1sc2nc3n(c(=O)c2c1C)CCCCC3)c1ccc(OC)cc1 | – | · | 70.8µM | · | – | ·
CCOC(=O)c1ccc(N2C(=O)c3[nH]nc(-c4ccc(OC)cc4)c3C2c2ccc(C)cc2)cc1 (stereo not drawn) | – | · | – | · | – | ·
O=[N+]([O-])c1ccc(/C=N\NS(=O)(=O)c2ccc(F)cc2)o1 | – | – | 32µM | – | – | –
CCN(CC)c1ccc(NC(=S)NC(=O)c2cccs2)cc1 | – | – | 79µM | – | – | –
O=C1CSC(=S)N1N=Cc1ccccc1O | ? | · | –[11.4 µM] | · | –[11.4 µM] | ·
O=C(NCCc1ccccc1)C(c1cccs1)N(C(=O)CCl)c1ccc(Cl)cc1 (stereo not drawn) | – | – | 3.2µM | – | – | –
COc1ccc(-c2cc(C(F)(F)F)nc(S(C)(=O)=O)n2)cc1 | – | – | 10µM | ? | – | –
CC(C)(C)n1ncc2c(=O)n(Cc3cccc(C(F)(F)F)c3)cnc21 | · | · | – | · | – | ·
CC1CCCCC1NC(=O)COCc1cc(-c2cccs2)on1 (stereo not drawn) | – | – | 44.7µM | – | – | –
S=C(c1ccc(-c2ccc(Cl)c(Cl)c2)o1)N1CCOCC1 | ? | – | 28µM | – | – | –
O=C1/C(=C/c2ccco2)N=C(N2CCCCC2)N1c1ccccc1 | – | – | 71µM | – | – | –
CNc1ccc(C(=O)Oc2cc(O/N=[N+](\[O-])N(C)C)c([N+](=O)[O-])cc2[N+](=O)[O-])cc1 | – | · | 25µM | · | – | ·
Cc1ccc(/C=C/C(=O)Nc2nnc(C)s2)o1 | – | – | 28.2µM | – | – | –
COC(=O)c1cc(C(=O)OC)cc(N2C(=O)CC(Sc3nc(C)cc(C)n3)C2=O)c1 (stereo not drawn) | – | – | – | – | – | –
Cc1c(Cl)cc(-n2cnnn2)cc1[N+](=O)[O-] | – | – | – | – | – | –
CSc1nc(-c2ccco2)nn1C(=O)c1ccc(C)cc1 | – | – | 20µM | – | – | –
Cc1ccc(CN2CCOCCS2(=O)=O)cc1 | · | · | – | · | – | ·
CCOC(=O)CS(=O)(=O)c1nc(-c2ccccc2)cc(C(F)(F)F)n1 | ? | – | ? | – | – | –
COc1cccc2sc3cc(NCc4ccc(C)o4)ccc3c(=O)c12 | – | – | 79.4µM | – | – | ·
O=C1C=CC(=O)N1Cc1cccnc1 | – | · | 79µM | · | – | ·
CCOc1ccc(N2C(=O)CC(NCc3ccc(S(N)(=O)=O)cc3)C2=O)cc1 (stereo not drawn) | –[11.4 µM] | – | – | – | – | ·
CC(=O)Nc1cc(C(=O)NCc2ccc(F)cc2)ccc1Sc1ccc(C)cc1 | – | · | – | · | – | ·
O=c1cc(/C=C/c2ccc([N+](=O)[O-])cc2)c2ccccc2[nH]1 | · | · | – | · | – | ·
C[N+]1(CC(=O)c2ccc(Br)cc2)CCOCC1 | · | · | – | · | – | ·
Nc1ncnc2c1ncn2[C@@H]1O[C@H](CO)[C@H](O)[C@H]1O | · | · | – | · | · | ·
SMILES | RGS4 inh | Eya2 phos inh | TrxR1 inh | USP2a block | TrxR1 substrate | GALK inh
Cc1ccc(N2C(=O)[C@@H]3[C@H](C2=O)[C@H]2C=C(C(=O)c4ccccc4)C=CN2[C@@H]3C(=O)c2ccc(Cl)cc2)cc1 | – | – | – | – | – | –
Fc1cccc(Cl)c1C1Nc2cccc3cccc(c23)N1 | ? | – | 56µM | – | – | –
O=C(CCN1C(=O)/C(=C/c2cccs2)SC1=S)Nc1ccc(C(=O)O)cc1 | – | – | – | – | – | –
Cc1ccc(C2C=C(c3ccc(Cl)cc3)Nc3nc(NC(=O)c4ccco4)nn32)cc1 (stereo not drawn) | – | · | 39.8µM | · | – | ·
COc1ccc(C2=CC3=C(Br)C(=O)C(C)(OC(=O)c4ccc(Cl)nc4)C(=O)C3=CO2)cc1 (stereo not drawn) | ? | – | 12.6µM | – | – | –
CN(C)c1ccc(/C=C/c2c(Br)cnc3ccccc23)cc1 | · | · | – | · | – | ·
COc1ccc(CNc2oc(/C=C/c3cc(OC)c(OC)c(OC)c3)nc2C#N)cc1 | – | · | – | · | – | ·
CCOC(=O)/C=C1\CN(Cc2ccc(OC)cc2)S(=O)(=O)c2ccc(C(F)(F)F)cc21 | · | · | 25µM | · | – | ·
